Bioassay records from PubChem BioAssay.
Shown are actives, neighbours in structure and some others; about 1.4% of the full set was active somewhere.
Mtb MenB inh: blocks the Mycobacterium tuberculosis MenB enzyme. P9WNP5. MenB enzyme assay, absorbance read-out. inhibition, % (concentration not given with the values). 100,000 tested, 0.43% active. AID 540299; in the data active = inhibition above about 21%, passing the limit was not always enough
Target sequence (P9WNP5 whole entry, looked up): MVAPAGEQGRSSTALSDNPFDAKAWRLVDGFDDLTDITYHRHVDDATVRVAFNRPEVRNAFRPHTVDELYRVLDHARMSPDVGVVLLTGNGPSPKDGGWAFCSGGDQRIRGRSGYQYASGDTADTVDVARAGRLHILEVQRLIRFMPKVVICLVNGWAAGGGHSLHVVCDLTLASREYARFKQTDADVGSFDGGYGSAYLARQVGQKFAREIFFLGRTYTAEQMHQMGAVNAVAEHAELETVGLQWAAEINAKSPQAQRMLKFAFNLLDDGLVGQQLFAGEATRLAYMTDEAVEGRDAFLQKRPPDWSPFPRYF
MbtI inh: blocks the Mycobacterium tuberculosis siderophore enzyme MbtI; P9WFX0; purified MbtI enzyme, fluorescence intensity read-out; inhibition, % (no concentration beside the values); 100,000 tested, 0.89% active; in the data active = inhibition mostly above about 56%, no sharp cut-off; inactive = mostly below about 77%
AID504770: growth inhibitors of E. coli YBA685 in a screen for V. cholerae RctB (chromosome II replication) inhibitors | E. coli YBA685 rctB-dependent plasmid, OD600 growth, 3 h; hits give low values | z-score (no concentration beside the values) | 130,000 tested, 0.27% active; in the data active = z-score below about -2, passing the limit was not always enough
PV pol inh: inhibitors of poliovirus RNA polymerase binding and polymerization | % elongation, % (compound at 16.7 µg/mL) | poliovirus polymerase elongation, fluorescence polarization; hits give low values | P03300 | AID 588519 | 150,000 tested, 0.66% active; in the data active = % elongation below about 90%
Of the large screens only hits and unclear results are named; the others gave an inactive call.

COc1ccc(C(=O)n2ncc(C#N)c2N)cc1	none
CC12CN3CC(C)(C1O)C(O)C(C)(C3)C2O (stereo unspecified)	PV pol inh 86
COc1ccc(-c2cc3nccc(-c4cc(Cl)c(C)cc4O)n3n2)cc1	PV pol inh 86.0 (no result: Mtb MenB inh, MbtI inh, AID504770)
c1ccc(-n2nnnc2SSc2nnnn2-c2ccccc2)cc1	MbtI inh 59
O=C(Sc1nnnn1-c1ccccc1)c1cccc(Cl)c1	none (no result: Mtb MenB inh, MbtI inh, PV pol inh)
CCn1c(C(=O)OC)cc2c1ccn2-c1ccc(F)cc1	Mtb MenB inh 32
COc1ccc(-c2nc3c(=O)n(C)c(=O)nc-3n(C)n2)cc1OC	none (no result: Mtb MenB inh, PV pol inh)
Oc1ccc(C(=S)N2CCOCC2)cc1	none
CCO/C=C1/C(=O)N(c2ccc(S(=O)(=O)N3CCOCC3)cc2)C(=O)c2ccccc21	none
CCOC(=O)c1cnn2c(C(F)(F)F)cc(-c3ccc(OC)cc3)nc12	none (no result: MbtI inh)
N/C(=N\O)c1ccncc1	none
CNC(=O)NC(=O)C(C)Sc1nncn1-c1ccccc1 (stereo unspecified)	none
CSc1ncc(F)c(N(C)C)n1	none (no result: MbtI inh)
CCc1cc(C(=O)O)c(SSc2sc(CC)cc2C(=O)O)s1	MbtI inh 102, PV pol inh 76
S=c1nccc(-c2ccccc2)[nH]1	PV pol inh 83
CSc1sc(C(=O)N(C)C)cc1S(=O)(=O)C(C)C	none (no result: Mtb MenB inh, MbtI inh, PV pol inh)
CCS(=O)(=O)c1nnnn1-c1ccccc1	Mtb MenB inh 42
C=CCSc1nc(O)c(CC(C)C)c(=O)[nH]1	none
N#Cc1cc2c(nc1SCC(=O)N1CCCCC1)CCCC2	none
CCCNC(=O)CSc1nnc(C)o1	none
Cc1cccc(Nc2nc3nonc3nc2Cl)c1	PV pol inh 48 (no result: MbtI inh)
CC(C)Sc1nnc2oc3ccc(S(=O)(=O)N(C)C)cc3n12	PV pol inh 6.0
Cc1ccc(Cl)cc1NC(=O)C1=NCCN1	PV pol inh 73.0
O=C(Nc1ccc(-c2nc3cc(Cl)ccc3o2)cc1)c1cc2ccccc2o1	PV pol inh 49 (no result: Mtb MenB inh, MbtI inh, AID504770)
CCc1ccc(S(=O)(=O)c2nnn3c2nc(NCc2cccc(OC)c2)c2cc(Cl)ccc23)cc1	PV pol inh 89.0 (no result: Mtb MenB inh, MbtI inh, AID504770)
CCCNCc1ccccc1	Mtb MenB inh 32.2
CCOC(=O)c1c(-c2ccccc2)csc1NC(=O)c1cc(-c2cccc(OC)c2)on1	PV pol inh 71 (no result: Mtb MenB inh, MbtI inh, AID504770)
CCCN1CCOC(CC(=O)Nc2ccc(Br)cc2Br)C1=O (stereo unspecified)	MbtI inh 87 (no result: Mtb MenB inh, PV pol inh)
CCN(CC)C(=O)CSc1nc2ccccc2c(=O)n1Cc1ccc(C(=O)NC2CC2)cc1	none (no result: Mtb MenB inh, MbtI inh, PV pol inh)
CC(=O)Nc1ccc(O)c(C(=O)O)c1	none (no result: Mtb MenB inh, MbtI inh, PV pol inh)
CCCNC(=O)CSc1n[nH]c(=S)s1	MbtI inh 57
O=c1c(Cl)c(Cl)cnn1-c1ccc(C(F)(F)F)cn1	PV pol inh 88
CCN(CC)N=Nc1ccc(NC(C)=O)cc1	MbtI inh 90
FC(F)(F)c1cc(C(F)(F)F)n2[nH]c(=S)nc2n1	MbtI inh 96
CCN(CC)P1(=S)c2c(C)nn(CCC#N)c2N=C(c2ccc(F)cc2)N1C (stereo unspecified)	none
CCc1cc(C(=O)O)n(C)n1	Mtb MenB inh 29
Cc1ccc(OCCn2cc(C(=O)c3cccs3)c3ccccc32)cc1	PV pol inh 77 (no result: Mtb MenB inh, MbtI inh, AID504770)
COC(=O)c1sccc1S(=O)(=O)N1c2ccccc2NC(=O)CC1C (stereo unspecified)	none
CCS(=O)(=O)c1ccc2oc(=O)c(/C=C(\O)c3oc(C)nc3C)nc2c1	none
CCOC(=O)c1sc(SCC(=O)c2ccc(Cl)cc2Cl)nc1C	PV pol inh 86.0
COc1ccc(OC)c(-n2c(N)c(C#N)c3nc4ccccc4nc32)c1	AID504770 -2.1
COc1cc2c(cc1OC)CN(c1ccc3ccccc3n1)CC2	PV pol inh 89
CCOc1cc(CNc2ncn[nH]2)ccc1OCC(=O)NC(C)(C)C	AID504770 -2.5
Cc1ccc(OC(=O)C23CC4CC(CC(C4)C2)C3)cn1	Mtb MenB inh 42
CCN(CC)CCC(=O)c1ccc(F)cc1	none (no result: MbtI inh)
Cc1ccsc1C=Nc1ccc(O)cc1	MbtI inh 96
CSc1ccc(-c2cn3ccsc3n2)cc1	none (no result: Mtb MenB inh, MbtI inh, PV pol inh)
Cc1ccc(/C=C2\CCCc3ccccc3C2=O)o1	none
NCCSc1n[nH]c(=O)[nH]c1=O	none
CN(C)S(=O)(=O)c1ccc(C(=O)N2CCc3ccccc3C2)cc1	none (no result: Mtb MenB inh, MbtI inh, PV pol inh)
O=C1CCCC(=O)C1C(c1ccc(-c2cc(C(F)(F)F)ccc2Cl)o1)C1C(=O)CCCC1=O	MbtI inh 99
CC(C)(C)c1nc(N2CCN(C(=O)c3ccco3)CC2)c2nnn(Cc3ccccc3Cl)c2n1	Mtb MenB inh 23.5
COc1ccc(/C=C/C(=O)Nc2ccccc2)cc1	none
Cc1cc(C)c(N=C=S)c(Cl)c1	none
COC(=O)c1ccc(NC(=O)C(C)Sc2n[nH]c(C)n2)cc1 (stereo unspecified)	none
COc1ccc(-c2sccc2C(C)C(=O)O)cc1 (stereo unspecified)	Mtb MenB inh 27
COc1ccc(C(=O)N2c3ccccc3CC2C)cc1 (stereo unspecified)	Mtb MenB inh 31.6
O=C(CCCn1sc2ccccc2c1=O)Nc1ccccc1F	none
CC(C)(C)c1cc(/N=C/c2c(O)[nH]c(=O)[nH]c2=O)n(-c2ccccc2)n1	none
Cc1ccnc(N2CCC(C(=O)NCCC(C)C)CC2)n1	none
O=C(N/N=C/c1ccco1)c1ccccc1	none
O=C1NC(=O)N(c2ccccc2)C(=O)/C1=C/C=C/c1ccco1	MbtI inh 88
O=C(N/N=C/c1ccc(O)c(O)c1O)c1cccc(S(=O)(=O)Nc2ccccc2Cl)c1	MbtI inh 55.0
CN(C)CCn1c(=O)n(C)c(=O)c2[nH]cnc21	none
COc1ccc(C(=O)N2CC(C)OC(C)C2)cc1 (stereo unspecified)	none (no result: MbtI inh)
C=CCN1C(=O)/C(=C/C=c2\c3cccc4cccc(c43)n2CC)SC1=S	none
COC(=O)c1ccc(Oc2cccc(C(F)(F)F)c2)nc1	none (no result: Mtb MenB inh, MbtI inh, PV pol inh)
Cc1ccc(C(=O)Nc2cccc(O)c2)cc1	AID504770 -2.35
Nn1c(=S)[nH]nc(Cc2ccco2)c1=O	PV pol inh 73 (no result: MbtI inh)
C=CCn1c(C(C)Oc2ccc(Cl)cc2)n[nH]c1=S (stereo unspecified)	MbtI inh 65
O=C1C=C(Nc2ccccc2)C(=O)c2ccccc21	none
COc1ccc(CN2C(=O)C=CC2=O)cc1	none (no result: Mtb MenB inh, MbtI inh, PV pol inh)
O=C(CSc1cccc[n+]1[O-])c1ccccc1F	none
CC1(NS(C)(=O)=O)CC=CC1	Mtb MenB inh 29
O=c1[nH]c(SCc2ccccc2)nc2ccccc12	none (no result: Mtb MenB inh, PV pol inh)
Cn1cnnc1SCc1ccc(C(=O)n2ncc(C#N)c2N)cc1	PV pol inh 88.0
O=S1(=O)CCC(N/N=C/c2ccccc2O)C1 (stereo unspecified)	PV pol inh 20
O=C(CSc1nc2c(c(=O)[nH]1)CSC2)c1ccc(Cl)cc1	MbtI inh 82
O=S(=O)(NCCSCc1ccco1)c1ccc(Br)cc1	none
C[N+](C)(Cc1ccccc1)Cc1ccccc1	none (no result: MbtI inh)
N/C(=N\O)c1cccc(/C(N)=N/O)n1	Mtb MenB inh 47 (no result: MbtI inh)
Cc1c(Cl)cccc1N1C(=O)CC(Sc2nnnn2-c2ccccc2)C1=O (stereo unspecified)	MbtI inh 97.8
CCc1ccc(C2CC(c3ccccc3)=NN2C(=O)CCCC(=O)O)cc1 (stereo unspecified)	none
CC(=O)N1CCN(C(=S)c2ccc(-c3cccc(Cl)c3Cl)o2)CC1	MbtI inh 96.3
CC(=O)N1CCC(C(=O)c2ccc(F)cc2F)CC1	none (no result: Mtb MenB inh, MbtI inh, PV pol inh)
